Data as given in PubChem BioAssay AID1347165 (National Center for Advancing Translational Sciences (NCATS), 2019).
Several values for one entry are separate records, joined by “and”; a condition that tells them apart may be missing. Equal entries are not always repeated. Out of some 220,000 compounds screened, about 5,700 (2.6%) were called active. Entries that show only a call come without a potency. Inconclusive results (about 18%) are left out. Calls come from the whole dose curve; as a rule, active = well fitted inhibition curve with a large enough effect; inconclusive = small, poorly fitted or top-dose-only effect; inactive = no such curve, though single readings can be large or run the other way. This excerpt belongs to a sample that is enriched for actives.

The molecules below were run against Lysine-specific demethylase 5B (Homo sapiens) (UniProt Q9UGL1) (assay: Primary screen for KDM5B Histone Demethylases FDH-coupled qHTS). Details: FDH-coupled NADH fluorescence (FDH is formaldehyde dehydrogenase); series mostly up to 57.7 µM.
Chain of Lysine-specific demethylase 5B (Homo sapiens) (Q9UGL1 whole entry, looked up): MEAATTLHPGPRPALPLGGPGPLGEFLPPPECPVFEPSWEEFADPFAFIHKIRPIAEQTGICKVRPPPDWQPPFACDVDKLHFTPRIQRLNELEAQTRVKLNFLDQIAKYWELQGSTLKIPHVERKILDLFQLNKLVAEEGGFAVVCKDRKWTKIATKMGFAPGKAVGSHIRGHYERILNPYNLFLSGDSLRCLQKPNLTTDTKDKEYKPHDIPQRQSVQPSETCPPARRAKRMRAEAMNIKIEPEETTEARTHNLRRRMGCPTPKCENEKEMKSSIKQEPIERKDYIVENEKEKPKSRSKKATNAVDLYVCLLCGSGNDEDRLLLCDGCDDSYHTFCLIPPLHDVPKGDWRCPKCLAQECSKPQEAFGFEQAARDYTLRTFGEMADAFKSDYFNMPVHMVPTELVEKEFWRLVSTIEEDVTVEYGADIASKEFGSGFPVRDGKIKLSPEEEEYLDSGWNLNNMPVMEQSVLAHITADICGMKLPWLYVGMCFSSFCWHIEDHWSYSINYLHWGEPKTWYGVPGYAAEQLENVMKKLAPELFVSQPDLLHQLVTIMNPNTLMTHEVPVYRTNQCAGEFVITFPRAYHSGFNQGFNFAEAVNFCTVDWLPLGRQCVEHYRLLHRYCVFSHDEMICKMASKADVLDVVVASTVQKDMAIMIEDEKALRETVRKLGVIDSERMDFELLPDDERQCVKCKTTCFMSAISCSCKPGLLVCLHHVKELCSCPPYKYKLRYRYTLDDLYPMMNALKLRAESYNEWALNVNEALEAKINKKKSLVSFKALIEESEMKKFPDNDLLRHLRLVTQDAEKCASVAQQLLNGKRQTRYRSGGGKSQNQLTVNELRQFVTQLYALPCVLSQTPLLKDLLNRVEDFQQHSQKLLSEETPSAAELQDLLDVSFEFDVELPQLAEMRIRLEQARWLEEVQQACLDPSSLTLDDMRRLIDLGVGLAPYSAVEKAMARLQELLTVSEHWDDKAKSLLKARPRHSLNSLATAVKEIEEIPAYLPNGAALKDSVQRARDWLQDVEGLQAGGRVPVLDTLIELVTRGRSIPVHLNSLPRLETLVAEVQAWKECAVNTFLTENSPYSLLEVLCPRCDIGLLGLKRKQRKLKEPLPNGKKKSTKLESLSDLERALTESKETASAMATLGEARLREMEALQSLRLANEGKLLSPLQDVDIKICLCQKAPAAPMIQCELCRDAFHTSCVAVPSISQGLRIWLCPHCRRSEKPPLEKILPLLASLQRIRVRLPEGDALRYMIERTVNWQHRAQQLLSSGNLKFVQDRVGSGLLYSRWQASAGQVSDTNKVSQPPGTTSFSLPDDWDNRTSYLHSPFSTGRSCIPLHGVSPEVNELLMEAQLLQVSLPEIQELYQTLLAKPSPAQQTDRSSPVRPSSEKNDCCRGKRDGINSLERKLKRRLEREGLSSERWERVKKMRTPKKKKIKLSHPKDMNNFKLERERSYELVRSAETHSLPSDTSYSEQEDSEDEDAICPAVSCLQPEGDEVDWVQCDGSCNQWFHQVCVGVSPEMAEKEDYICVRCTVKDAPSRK
Method in brief: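 Here, H3K4me3 peptide (12.5 µM in substrate mix) is demethylated by KDM5BΔAP, 200 nM final, after 10 min compound exposure. Formaldehyde product is coupled through FDH (0.25 U/mL in mix) to NADH fluorescence; 30-min ΔRFU feeds dose-response curves.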
Note: nearly all actives have a fitted effect of over 70% in size.
Potency is the fitted concentration of half-maximal effect.

Row | Structure (SMILES) | Potency
1 | COc1ccccc1C(=O)Nc1ccnn1C1CCN(Cc2cnn(C)c2)CC1 | inactive
2 | CC(=O)c1c(SCC(=O)Nc2ccc(F)cc2F)nc(=O)[nH]c1C | inactive
3 | COc1cc(-c2ccnc3nc(C4CC4)nn23)cc(OC)c1OC | 17.8 µM (active)
4 | COCCC(=O)NCC1Cn2cccc2C(=O)N1Cc1ccccc1 (centres undefined) | inactive
5 | N#CC(C#N)=C(Nc1ccc(Oc2ccccc2)cc1)C(F)(F)C(F)(F)F | inactive
6 | Cn1cc(CN2C[C@@H](CO)[C@H](C(=O)NC3CC3)C2)cn1 | inactive
7 | O=C(NCc1ccc(F)cc1)c1nc(-c2ccccc2)c2ccccn12 | 28.2 µM (active)
8 | c1cc(-c2nc3ccncc3[nH]2)ccn1 | 126 µM (active) and 31.6 µM (active)
9 | COC(=O)[C@H](Cc1ccc(OC)cc1)NC(=O)[C@@H]1CN(C(=O)c2cccc(F)c2)CCN1C(=O)c1cccc(F)c1 | inactive
10 | COc1ccc2cc(C(=O)N3C[C@@H](Oc4ccccc4)C[C@H]3C(=O)N3CCOCC3)[nH]c2c1 | 28.2 µM (active)
11 | Cc1ccc(CNC(=O)Cn2c(=O)ccc3cc(S(=O)(=O)N4CCC(C)CC4)ccc32)o1 | inactive
12 | CC(C)(C)C(=O)c1cn(CCOc2ccccc2F)c2ccccc12 | inactive
13 | Oc1c(C=Nc2ccc(F)c(Cl)c2)ccc2ccccc12 | inactive
14 | Cc1ccc(CNC(=O)c2cc(=O)c3ccc(C)c(C)c3o2)cc1 | inactive
15 | Cc1ccccc1C(=O)NCc1nc(-c2ccc(Cl)cc2)no1 | inactive
16 | O=C(NC1CCCN(c2cc(-c3ccccc3)[nH]n2)C1)c1cccc2[nH]ccc12 (centres undefined) | 28.2 µM (active)
17 | O=C(CSc1nccn1Cc1ccc(F)cc1)NCc1ccccc1 | inactive
18 | COc1ccc(CN2CCc3ncc(C(=O)NCCOc4ccccc4)n3CC2)cn1 | inactive
19 | CCOc1ccccc1NC(=O)Cc1c(C)[nH]n(-c2nc(-c3ccccc3)cs2)c1=O | inactive
20 | Cc1oc(-c2cccs2)nc1CC(=O)N1CCC2(CC1)NC(=O)NC2=O | inactive
21 | O=C(Nc1ccc(CC23CC4CC(CC(C4)C2)C3)cc1)c1ccc(Cl)cc1Cl | inactive
22 | O=c1ncn(Cc2ccccc2)c2ccc(-c3ccoc3)nc12 | 39.8 µM (active)

Row | Structure (SMILES) | Potency
23 | CN(C)c1cccc(-c2cnc(Nc3ccc(N4CCOCC4)cc3)c3c2CCO3)c1 | 35.5 µM (active)
24 | CC(C)c1nc2nccc(-c3ccc4c(c3)OCCCO4)n2n1 | 22.4 µM (active)
25 | CCOc1ccccc1NC(=O)NC1CCCCCCC1 | inactive
26 | COCCNC(=S)NC1CC(C)(C)NC(C)(C)C1 | inactive
27 | C=CCN(CC=C)S(=O)(=O)c1cccc2nsnc12 | inactive
28 | C=CCN(C)C(=O)C[C@@H]1c2nc(NC(=O)c3ccc(C(C)(C)C)cc3)sc2C[C@@H]2[C@](C)(CO)[C@H](O)CC[C@]21C | 31.6 µM (active)
29 | COC(=O)[C@@H]1Cc2ncn(Cc3ccccc3)c2CN1C(=O)CC(C)(C)C | inactive
30 | O=C(c1ccc2cc[nH]c2c1)N1CCC2(CC1)N=C(c1ccc(Cl)cc1)NO2 | 28.2 µM (active)
31 | O=[S+]([O-])(Nc1cccnc1)c1ccc2c(c1)OCCN(Cc1ccc(F)cc1)C2 | inactive
32 | CCOc1cc(CNc2nn[nH]n2)ccc1OCc1ccccc1Cl | inactive
33 | O=C(NCc1cccnc1)c1nc(-c2ccc(Cl)nc2)c2cnccn12 | 63.1 µM (active)
34 | Cc1nc2cc(C(=O)Nc3ccc(N(C)C)cc3)ccc2n1-c1ccccc1 | inactive
35 | O=C1CC(c2ccc(C(F)(F)F)cc2)c2sc(C(=O)O)c(-c3ccccc3)c2N1 (centres undefined) | inactive
36 | O=C(C1CCCC1)N1Cc2ccccc2CC2(CCCCN2CC2CCNCC2)C1 (centres undefined) | inactive
37 | CC(NC(=O)CNC(=O)c1ccc(N2CCCC2=O)cc1)c1ccccc1Br (centres undefined) | inactive
38 | COc1ccc(C2=NOC(C(=O)Nc3cc(C)nn3-c3ccccc3)C2)cc1 (centres undefined) | inactive
39 | Cc1cccc(C)c1-c1nc(C(=O)N2CCN(c3ncccn3)CC2)n2ccccc12 | 31.6 µM (active) and 28.2 µM (active)
40 | O=C(NCC1Cn2cccc2C(=O)N1Cc1ccccc1)c1ccco1 (centres undefined) | inactive
41 | O=C(CSc1ncnc2sccc12)c1ccc2c(c1)OCCCO2 | inactive
42 | COc1cc(F)ccc1-c1ccnc2nc(C(C)C)nn12 | 28.2 µM (active)
43 | CN(C)C[C@@H]1CN(S(C)(=O)=O)C[C@H]1NC(=O)c1ccc2ncccc2c1 | inactive
44 | COc1ccc(NC(=O)O[C@@H]2CO[C@H]3[C@@H]2OC[C@@H]3NC(=O)C2CCCCC2)cc1 | inactive

Row | Structure (SMILES) | Potency
45 | CN(CCOc1ccccc1Cl)C(=O)c1cc2ccccc2oc1=O | inactive
46 | COc1ccc(-c2ccc3ncn(C4CC4)c(=O)c3n2)cn1 | 39.8 µM (active)
47 | CCc1ccc(C2C(C(=O)Nc3ccccc3)=C(C)Nc3c(C(=O)Nc4ccc(F)cc4)cnn32)cc1 (centres undefined) | inactive
48 | CCc1nc2nc3c(cn2n1)C(=O)CC(c1ccc(Cl)cc1)C3 (centres undefined) | inactive
49 | Cc1cc(=O)oc2cc(OCC(=O)NCC(C)(c3ccccc3)c3ccccc3)ccc12 | inactive
50 | Cc1ccc(C(=O)NCc2nc(C)cs2)cn1 | inactive
51 | CCCOCCCNC(=O)c1c(C)noc1-c1ccccc1Cl | inactive
52 | O=C(CCc1ncc(-c2ccccc2)o1)Nc1nc2ccccc2s1 | inactive
53 | O=C(Nc1ccc(Cl)cc1)C1CCN(C(=O)c2ncn3c2COC(c2ccc(F)cc2)C3)CC1 (centres undefined) | inactive
54 | COC(=O)[C@@H](NC(=O)Nc1cc(-c2n[nH]c(=O)c3ccccc23)ccc1C)C(C)C | inactive
55 | Cc1ccccc1C(=O)N1CCN(c2ccc([N+](=O)[O-])c(-n3nc(C)c4ccccc4c3=O)c2)CC1 | inactive
56 | COc1ccc(NC(=O)c2c(Cl)cccc2Cl)cc1 | inactive
57 | COc1ccc(CNC(=O)CN(Cc2ccccc2Cl)C(=O)c2csnn2)cc1 | inactive
58 | O=C(CSc1ncc(-c2ccc(Cl)cc2)o1)Nc1ccc(F)cc1 | inactive
59 | O=C1CCC(C(=O)NCc2ccc(-c3cnc4c(Oc5ccccc5)nccn34)cc2)N1 (centres undefined) | 35.5 µM (active)
60 | N#Cc1c(N)n[nH]c1CCCNc1nc(-c2ccncc2)nc2ccccc12 | inactive
61 | COCc1nc(C2CCCN(C(=O)CCC3CCCC3)C2)no1 (centres undefined) | inactive
62 | CC(C)(C)c1ccnc(N[C@H]2CO[C@H]3[C@@H]2OC[C@@H]3NC(=O)CC2(CC(=O)O)CCCC2)n1 | inactive
63 | c1coc(-c2nc(-c3cccs3)no2)c1 | inactive
64 | CCc1nn(C(C)C(=O)NCc2ccccc2Cl)c(=O)c2cc3occc3n12 (centres undefined) | inactive
65 | Cc1nc(-c2cn(C3CCCN(C(=O)c4sccc4C)C3)nn2)no1 (centres undefined) | inactive
66 | COc1ccc(C(=O)N[C@@H]2C[C@H](COc3cccc(C)n3)[C@@H](O)[C@H]2O)cc1 | inactive

Row | Structure (SMILES) | Potency
67 | CN1[C@@H](CCC(=O)N2CCN(c3ccccn3)CC2)CNC(=O)[C@@H]2[C@H]1CCN2Cc1csnn1 | 28.2 µM (active)
68 | Cc1ccc2[nH]c(=O)c(CCC(=O)NCc3ccncc3)cc2c1 | 25.1 µM (active)
69 | O=C(c1ccc2cc[nH]c2c1)N1CCN(Cc2cnc[nH]2)CC(O)C1 (centres undefined) | 25.1 µM (active)
70 | O=C(Nc1cccnc1)c1ccc2c(c1)OCCN(Cc1ncccn1)C2 | inactive
71 | COc1ccccc1C(=O)N1CCc2c(nc3cc(-c4ccccc4Cl)[nH]n3c2=O)C1 | 22.4 µM (active)
72 | CC1CCCC(NC(=O)c2ccccc2)C1C (centres undefined) | inactive
73 | Cc1cc(N2CCC(NC(=O)c3ccc(N(C)C)cc3)C2=O)ccc1F (centres undefined) | inactive
74 | Cc1cc(-c2cn(C)c(=O)n3cc(COc4ccccc4)nc23)ccn1 | inactive
75 | Cc1cc(C(=O)NCCc2ccc(Cl)cc2)n(-c2ccccc2)n1 | inactive
76 | O=C(CSc1nc(-c2cccc(F)c2)[nH]c1-c1ccccc1)Nc1ccc2c(c1)OCO2 | inactive
77 | N#CCCC(C#N)Cn1nc(-c2ccccc2)c2ccccc2c1=O (centres undefined) | inactive
78 | CCOc1ccc(CC(=O)N2CCC(Cc3nc(-c4cnccn4)no3)CC2)cc1 | inactive
79 | CN1C(=O)CC(C(=O)O)C12CCN(CCc1ccccn1)CC2 (centres undefined) | inactive
80 | Cc1cc(C)c(-c2cc(C(=O)Nc3ccccc3C(F)(F)F)[nH]n2)c(O)c1 | inactive
81 | O=C(CSc1ncnc2c1cnn2-c1ccccc1)NC(=O)NC1CCCC1 | inactive
82 | Cn1c(=O)c2c(ncn2CCC(=O)Nc2ccc(F)cc2F)n(C)c1=O | inactive
83 | COc1ccc(C(=O)OCC(=O)NCCCc2ccccc2)cc1OC | inactive
84 | OCCCSc1nnc(-c2c[nH]c3ccccc23)n1C1CC1 | inactive
85 | CC1CCC2CCCCC2N1C(=O)c1cc([N+](=O)[O-])cc([N+](=O)[O-])c1 (centres undefined) | inactive
86 | O=C(c1ccccc1F)N1CCN(C(=O)c2c[nH]c3ccccc23)CC1 | inactive
87 | N#C/C(=C/c1cccnc1)C(=O)NCCc1ccccc1 | inactive
88 | CCn1cc(C(=O)N2C[C@@H](COCC3CC3)[C@H](c3ccccn3)C2)cn1 | inactive

Row | Structure (SMILES) | Potency
89 | O=C(Nc1ccsc1)N[C@H]1C[C@H]2C(=O)NC[C@@H](CCC(=O)N3CCC(O)CC3)N2C1 | inactive
90 | Cc1cccc(-c2cccc(NC(=O)C3CCCN(C(=O)CC(F)(F)F)C3)c2)c1 (centres undefined) | inactive
91 | CCC(=O)c1ccc(OC(=O)c2cc3ccccc3oc2=O)cc1 | inactive
92 | Cc1cc(Nc2ccccc2)n2nc(Cc3ccc(Cl)cc3)nc2n1 | inactive
93 | CCc1cccc(CC)c1NC(=O)C(C)Sc1ccc(C)cc1 (centres undefined) | inactive
94 | COc1ccc(CN2CC(Oc3ccc(F)c(F)c3)C2)cc1 | inactive
95 | Cc1cccc(-c2nc3cnccn3c2NCCC(=O)N2CCCCCC2)c1 | 28.2 µM (active)
96 | O=C(OCc1nc2ccccc2o1)c1ccccc1Br | inactive
97 | Cn1ccc2cc(S(=O)(=O)N3CCC(C(=O)NCCN4CCCC4)CC3)ccc21 | inactive
98 | Cc1nn(-c2ncnc3nc[nH]c23)c2c1C(c1ccc(F)cc1F)CC(=O)N2 (centres undefined) | inactive
99 | COc1ccc(CNC(=O)c2cc3n(n2)CC(c2ccc4c(c2)OCO4)OC3)c(OC)c1 (centres undefined) | 31.6 µM (active)
100 | C=CCNC(=O)C1N(C(C)C)C(=O)C12CCCCC2 (centres undefined) | inactive
101 | Cc1ccc2[nH]cc(CCNC(=O)c3ccc(F)c(F)c3)c2c1 | inactive
102 | Cc1cc(C)n(CC(=O)N2CC[C@@H]3CN(S(C)(=O)=O)[C@@H]3C2)n1 | inactive
103 | CCCCc1nc(SCC(=O)Nc2nnc(C(C)C)s2)n[nH]1 | inactive
104 | COCCN1Cc2nc(NCc3ccccc3)ccc2OCC1=O | 35.5 µM (active)
105 | Cc1ccc(NC(=O)CN(C)C(=O)c2cc3ccc(F)cc3nc2C)cc1 | inactive
106 | Cc1ccc(-c2nc3ccc(C(=O)N4CCC(CC(=O)N5CCCCCC5)CC4)cc3o2)cc1 | inactive
107 | C=CCNC(=O)c1cn2c(n1)CN([S+](C)(=O)[O-])CC2 | inactive
108 | O[C@@H]1C[C@@H](c2nc(-c3ccc4c(c3)OCO4)no2)N(Cc2ccc(-c3ccccn3)cc2)C1 | 25.1 µM (active)
109 | CCCCCCCCNS(=O)(=O)/C=C/c1cc(C)ccc1CNC(=O)OC(C)(C)C | inactive
